# This is a sample that favours compounds with a hit; in the whole collection about 1.1% have one here.
# GalR3 antagonist: blocks the human galanin receptor 3 | AID 651719 | inhibition, % at 3 µM | HEK293 GalR3-CNG cAMP membrane potential fluorescence; galR3 body fused to GalR1 C-terminus | O60755 | hit rate 0.44% among 360,000;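 active means inhibition above the screen-wide average plus 3 SD, cut at about 13% in these data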;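 further: forskolin and galanin both at EC90 stimulate the cells; cAMP rise reported by CNG channel membrane potential dye signal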
# NCOA3 inh: human NCOA3 inhibition; Q9Y6Q9; HEK293 GAL4-SRC3 luciferase reporter, luminescence; inhibition, % at 3.6 µM; hit rate 0.17% among 360,000; AID 588352;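 active means inhibition above a per-campaign cutoff, the mean of all compounds plus 3 SD, cut at about 60% in these data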;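 further: higher means less SRC3-driven luciferase light from the GAL4 reporter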
# COUP-TFII inh: blocks human COUP-TFII nuclear receptor; P24468; HEK293T NGFI-A luciferase reporter, luminescence; inhibition, % at 8.6 µM; hit rate 0.7% among 370,000; AID 686940;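 active means inhibition above a per-plate cutoff, mean inhibition of test wells between control levels plus 3 SD, cut at about 38% in these data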;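 further: cells cotransfected with COUP-TFII expression vector driving the NGFI-A reporter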
# NCOA1 inh: inhibitors of human steroid receptor coactivator 1 (SRC1) | HEK293 GAL4-SRC1 luciferase reporter, luminescence | inhibition, % at 3.6 µM | hit rate 0.12% among 360,000;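 active means inhibition above the campaign mean plus 3 SD, with each screening campaign given its own cutoff, cut at about 60% in these data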
# NCOA2 inhibitor: inhibits human steroid receptor coactivator 2. HEK293 GAL4-SRC2 luciferase reporter, luminescence. Q15596. inhibition, % at 9 µM. hit rate 0.17% among 370,000;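 active means inhibition above the mean inhibition of all tested compounds plus 3 SD, set per campaign, cut at about 52% in these data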
# NR5A2 inv ag: suppresses constitutive activity of human LRH-1. inhibition, % at 3.6 µM. hit rate 0.13% among 360,000. HEK293T StAR-luciferase reporter, LRH-1 transfected, 24 h. AID 602396;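 active means inhibition above the mean inhibition of all tested compounds plus 3 SD, cut at about 73% in these data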
# Gal4-VP16 ctr: VP16 inhibition counter-screen for COUP-TFII. shares compounds with COUP-TFII inh. HEK293 Gal4-VP16 luciferase reporter, luminescence. inhibition, % at 8.5 µM. hit rate 25% among 2,500; in the data active means inhibition above about 13%
# COUP-TFII conf: confirmation of human COUP-TFII (NR2F2) inhibitors; shares compounds with COUP-TFII inh; HEK293 NGFI-A luciferase reporter, luminescence; inhibition, % at 8.5 µM; hit rate 45% among 2,500; AID 687008;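 active means mean inhibition over three repeats above a set limit taken from the earlier primary screen, cut at about 38% in these data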
# Numbers stand for hits; . = inactive; / = no result given.
SMILES,GalR3 antagonist,NCOA3 inh,COUP-TFII inh,NCOA1 inh,NCOA2 inhibitor,NR5A2 inv ag,Gal4-VP16 ctr,COUP-TFII conf
Cc1cccc(NC(=O)CSc2nc3ccccc3c(=O)n2C)c1,.,.,40.8,.,.,.,.,.
Nc1cc(-c2cccc(Br)c2)nn1Cc1ccccc1,.,.,.,.,.,.,/,/
O=C(NCc1ccc(C(F)(F)F)cc1)c1ccc(-c2ccc(F)c(F)c2)c2ccoc12,.,.,.,.,.,.,/,/
CCN(CC)CCC(=O)N1C/C(=C/c2ccccc2)C(=O)/C(=C\c2ccccc2)C1,.,.,74,.,.,.,67,65
COC(=O)[C@]12C[C@H](CC(=O)N3CCCC3)C(=O)N(Cc3ccccc3)C1=C[C@H](COCc1ccccc1)O[C@@H]2C,/,/,.,/,.,/,/,/
O=P(CCCCCCCCCP(=O)(c1ccccc1)c1ccccc1)(c1ccccc1)c1ccccc1,.,.,.,.,.,.,/,/
O=C(CN1C(=O)C2CCCCC2C1=O)Nc1ccc(S(=O)(=O)Nc2ncccn2)cc1 (stereo not drawn),.,.,.,.,.,.,/,/
O=C(Nc1ccc(OC(F)(F)F)cc1)C1CCCCN1S(=O)(=O)c1ccccc1 (stereo not drawn),.,.,.,.,.,.,/,/
CC(C)c1ccc(C(=O)Nc2ccc(CN3CCOCC3)cc2)cc1,.,.,38.3,.,.,.,.,.
COc1ccc(-c2coc3c(C(=O)NCCN4CCOCC4)cccc23)c(C)c1,.,.,.,.,.,.,/,/
O=C(N1CCC(C(O)(c2ccccc2)c2ccccc2)CC1)n1ncc(C(O)(c2ccccc2)c2ccccc2)n1,/,/,44,/,/,/,.,.
c1nc(NCc2ccc3c(c2)OCO3)c2cc(-c3ccoc3)ccc2n1,.,.,39,.,.,.,.,.
COc1ccc(NC(=O)c2ccc(CN3CCN(c4ccccc4)CC3)cc2)cc1,.,.,48.2,.,.,.,.,.
COC(=O)c1ccc(CSc2nnc(CNC(=O)c3ccccc3F)o2)o1,.,.,.,.,.,.,/,/
C[C@H](NC(=O)[C@@H]1Cc2ccccc2CN1)C(=O)NC[C@H]1CC[C@H](C(=O)O)CC1,.,.,.,.,.,.,/,/
CCN(CCC#N)c1ccc(N2C(=O)CCCC2=O)cc1[N+](=O)[O-],.,.,.,.,.,.,/,/
c1ccc(-c2ccc(CNc3nc(-c4ccccn4)nnc3-c3ccccc3)cc2)cc1,/,/,55.1,/,/,/,.,.
CC(C)(C)C(=O)NCCCc1nc2ccccc2n1CCCOc1ccc(Cl)cc1,.,.,60,.,.,.,.,.
COc1ccc(CC(=O)OCC(=O)NC2CCCC(C)C2C)cc1OC (stereo not drawn),.,.,50,.,.,.,.,.
Cc1ccc2nc(-c3ccc(O)c(O)c3)cn2c1,.,.,.,.,.,.,/,/
C=CCNc1nc(-c2ccccn2)nnc1-c1ccccc1,.,.,.,.,.,.,/,/
CCN(CC)C(=O)Cn1cc(SCC(=O)Nc2cc(C)on2)c2ccccc21,.,.,.,.,.,.,/,/
NC(=O)c1cccnc1Oc1ccc(Cl)cc1,.,.,.,.,.,.,/,/
COc1ccc(Cl)cc1-c1cc(C(=O)Nc2ccc(Br)cc2)[nH]n1,.,.,.,.,.,.,/,/
COc1ccc(-c2csc(NC(=O)COc3ccc(N(C)S(=O)(=O)c4ccc(C)cc4)cc3)n2)cc1,.,.,40,.,.,.,.,.
SMILES,GalR3 antagonist,NCOA3 inh,COUP-TFII inh,NCOA1 inh,NCOA2 inhibitor,NR5A2 inv ag,Gal4-VP16 ctr,COUP-TFII conf
O=C(O)Cc1ccc(C(=O)c2ccccc2)s1,.,.,.,.,.,.,/,/
COc1ccc(-c2coc3c(C(=O)NCC4CCOCC4)cccc23)c(C)c1,.,.,42.3,.,.,.,.,.
COc1ccc(Cl)cc1NS(=O)(=O)c1cccc(C(=O)NC2CCN(Cc3ccccc3)CC2)c1,.,.,48,.,.,.,17,.
CSc1cccc(NC(=O)Nc2ccc(Cl)cc2)c1,.,.,.,.,.,.,/,/
CCC(Sc1nc(=O)cc(N)n1-c1cccc(C)c1)C(=O)Nc1cc(C)on1 (stereo not drawn),.,.,43.0,.,.,.,.,.
CCOC(=O)C(NC(=O)c1ccccc1)(Nc1cccc(C)n1)C(F)(F)F (stereo not drawn),.,.,39,.,.,.,.,.
CCN(c1ccccc1)S(=O)(=O)c1cc(C(=O)Nc2ccc(Br)cc2)ccc1F,.,.,64.7,.,.,.,.,40.7
COC(=O)c1ccc(S(=O)(=O)N2CCCN(Cc3cccc(Br)c3F)CC2)n1C,.,.,54.8,.,.,.,.,.
O=C(Nc1cccc(C(F)(F)F)c1)c1cccc2c(-c3cccnc3)coc12,/,.,/,.,/,.,/,/
CN(C)S(=O)(=O)c1cccc(NC(=O)c2ccc(COc3ccccc3)cc2)c1,.,.,63,.,.,.,.,52
Cc1cc(C(F)(F)F)n(-c2nc(C(=O)NN)cs2)n1,.,.,37,.,.,.,.,.
O=C(Nc1cccc2ncccc12)c1ccc(OCc2ccccc2)cc1,.,.,43,.,.,.,.,.
c1ccc(OC2CCN(c3ncnc4sccc34)CC2)cc1,/,/,64,/,/,/,.,49
COCCNC(=O)CCc1nnc(Cc2ccc(-c3ccccc3)cc2)o1,.,.,.,.,.,.,/,/
O=C(Nc1ccc(Oc2ccccc2)cc1)c1csc([C@@H]2C[C@H](O)[C@@H](CO)O2)n1,.,.,52,.,.,.,.,.
CC1(C)CC(=O)C(C=NCCN2CCN(CCc3ccccc3)CC2)=C(O)C1,.,.,.,.,.,.,/,/
COC(=O)C1=C(C)N(c2ccc(Cl)cc2)/C(=C/c2cccs2)C1=O,.,.,.,.,.,.,/,/
CC(NC(=O)COC(=O)c1ccccc1O)c1ccccc1 (stereo not drawn),.,.,.,.,.,.,/,/
CCc1ccc(CCC(=O)Nc2ccc(Br)cc2)o1,.,.,.,.,.,.,/,/
CCN1CCN(/C=N/c2nc3c(s2)CCCC3)CC1,.,.,51,.,.,.,25,55
NCCCCCc1nnc(SCc2ccccc2Cl)o1,.,.,55.5,.,58.7,.,41.8,.
O=C(/C=C/c1ccc(S(=O)(=O)N2CCOCC2)cc1)Nc1ccc(F)c(F)c1F,.,.,.,.,.,.,/,/
